Laboratory results published in PubChem BioAssay (NCI).
About 83,000 compounds went through this panel and 20% of them were active in at least one assay; those are over-represented in the sample as a whole.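 Single-dose data. Exposure time 48 hours. Values below 10 considered active.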 A number with no mark means an inactive call. Active and inactive are the calls of the source.

Columns and labels:
Experiment in all cases: NCI-60 one-dose screen, 48 h (100 = growth as untreated, 0 = no growth, -100 = all killed)
Settings in all cases: 10 µM unless noted
[1] = tested on: NCI-H23 lung
[2] = tested on: NCI-H226 lung
[3] = tested on: NCI-H322M lung
[4] = tested on: HOP-62 NSCLC
[5] = tested on: NCI-H460 lung
[6] = tested on: HOP-92 NSCLC
[7] = tested on: NCI-H522 lung
[8] = tested on: A549/ATCC NSCLC
[9] = tested on: 786-0 renal
[10] = tested on: COLO 205 colon
[11] = tested on: DU-145 prostate
[12] = tested on: K-562 leukemia
[13] = tested on: MALME-3M melanoma
[14] = tested on: MDA-MB-231 breast
[15] = tested on: RXF 393 renal
[16] = tested on: SF-268 CNS
[17] = tested on: SF-295 CNS
[18] = tested on: SF-539 CNS
[19] = tested on: UACC-257 melanoma
[20] = tested on: M14 melanoma

| SMILES | growth [1] | growth [2] [%] | growth [3] [%] | growth [4] | growth [5] | growth [6] | growth [7] | growth [8] [%] | growth [9] | growth [10] | growth [11] [%] | growth [12] | growth [13] | growth [14] | growth [15] | growth [16] [%] | growth [17] | growth [18] | growth [19] | growth [20] |
| --- | --- | --- | --- | --- | --- | --- | --- | --- | --- | --- | --- | --- | --- | --- | --- | --- | --- | --- | --- | --- |
| CCCCCN1C=C/C(=C\C(=O)N(C)c2ccc(Br)cc2)c2ccccc21 | 87.3% | 86.3 | 98.8 | 94.5% | 105% | 82.7% | 82.1% | 95.2 | 98% | 108% | 104 | 76.5% | 96.9% | 101% | 92.9% | 96.2 | 99.2% | 102% | 95.1% | 104% |
| COc1ccc2c(c1)c(CC(=O)NCCOCCOCC(=O)Nc1ccc(OC)c(C(N)=O)c1O)c(C)n2C(=O)c1ccc(Cl)cc1 | 90.1% | 91.5 | 92.7 | 88.8% | 101% | 91.3% | 81.3% | 85.7 | 73.8% | 109% | 107 | 91.5% | 118% | 92% | 92.9% | 88.9 | 93.8% | 99.9% | 113% | 98.3% |
| COc1cccc(CNCCN2C(=O)c3ccc4c5c(ccc(c35)C2=O)C(=O)N(CCNCc2cccc(OC)c2)C4=O)c1 | 87.2% | 95.8 | 89.9 | 105% | 46.8% | 99.9% | 86.9% | 46.2 | 81% | 53.7% | 113 | 8.7% (active) | 26.3% | 78.1% | 87% | 74.1 | 113% | 97.8% | 79.1% | 71.7% |
| O=C(CSc1nc2sc3c(c2c(=O)n1Cc1ccccc1)CCCC3)N1CCN(c2ccccc2)CC1 | 90.9% | 94.6 | 89.4 | 88.3% | 103% | 103% | 81.1% | 73 | 103% | 112% | 103 | 99.4% | 109% | 101% | 105% | 93.9 | 101% | 103% | 85.7% | 97.2% |
| CC(=O)OCC(=O)C1(O)C(C)CC2C3C=C(C)C4=Cc5c(cnn5-c5ccccc5)CC4(C)C3C(O)CC21C (stereo not given) | 8.49% (active) | 43.2 | 57.9 | 7.4% (active) | 6.3% (active) | -0.484% (active) | 4.55% (active) | 24.5 | -39.2% (active) | -70.1% (active) | 27.1 | 2.57% (active) | 25.6% | -11.2% (active) | -5.14% (active) | 31.1 | -51.1% (active) | -21.3% (active) | 52.3% | -4.56% (active) |
| Clc1ccc2c(c1)c(-c1ccccc1)nc1nncn12 | 98.6% | 114 | 114 | 105% | 117% | 119% | 93.1% | 106 | 94.2% | 115% | 112 | 119% | 113% | 119% | 135% | 95.6 | 101% | 95.1% | 115% | 110% |
| OC(c1ccccc1)c1ccccn1 (stereo not given) | 107% | 97.8 | 102 | 104% | 107% | 94.4% | 84.6% | 77.1 | 97.2% | 108% | 110 | 94.3% | 113% | 105% | 104% | 102 | 101% | 97.7% | 90.5% | 96.1% |
| COc1cc2oc(-c3cccc(C(=O)Nc4ccc(Cl)cc4)c3)cc(=O)c2c(OC)c1OC | 44.3% | 36.5 | 37 | 12.8% | 20.1% | -2.18% (active) | 25.2% | 23.6 | 12% | 18% | 42.4 | 16% | 14.2% | -3.1% (active) | -29% (active) | 48.3 | -41.6% (active) | 35.2% | -7.18% (active) | -18% (active) |
| COc1cccc(NC(=O)c2cccc(-c3cc(=O)c4c(OC)c(OC)c(OC)cc4o3)c2)c1 | 63.1% | 63.3 | 80.1 | 59.5% | 60.1% | 41.9% | 46.6% | 62.8 | 68.9% | 68.3% | 71.8 | 40.3% | 84.8% | 59.6% | 47.9% | 63.1 | 70.8% | 77.5% | 92.4% | 73.5% |
| CCCNC(=O)Oc1ccc(/C(=C(\C)c2ccccc2)c2ccc(OCCN3CCCCC3)cc2)cc1 | 79.4% | 89.5 | 83.3 | 81.9% | 66.7% | 80.7% | 103% | 62.2 | 35.8% | 38% | 87.9 | 10.2% | 61.3% | 81.9% | 64.4% | 72.6 | 55% | 37.5% | -14.1% (active) | 14.1% |
| COC(=O)CCCCCCCCC1(C)C=CC(C(C)O)=CC1 (stereo not given) | 96.2% | 97 | 109 | 101% | 111% | 93.2% | 89% | 94 | 108% | 111% | 110 | 84.5% | 105% | 110% | 107% | 105 | 109% | 112% | 108% | 110% |
| c1ccc(-c2nn(-c3ccccc3)[n+](-c3cccc4ccccc34)n2)cc1 | 1.91% (active) | 26.9 | 42.2 | 41.7% | 1.82% (active) | -13.2% (active) | -8.34% (active) | 23.4 | 42.5% | 3.41% (active) | 29.1 | 8.3% (active) | -38.7% (active) | 31.5% | 30.8% | 26.4 | 16.8% | 25.6% | 17.5% | 27.6% |
| COc1cccc(-c2nc3occn3c2-c2ccnc(NCCCNS(=O)(=O)c3cccc(F)c3)n2)c1 | 89.7% | 62.2 | 107 | 108% | 82.6% | 91.9% | 74.9% | 97.4 | 103% | 45.5% | 93.8 | 69% | 70.2% | 104% | 99.2% | 87 | 94.8% | 106% | 83.8% | 60.9% |
| O=C1Nc2ccccc2/C1=N/c1nc(-c2ccc(Cl)cc2)cs1 | 75% | 64.2 | 92.6 | 56% | 67.7% | 51.5% | 50.1% | 49.4 | 75.6% | 63.8% | 75.3 | 48.5% | 81.4% | 67.8% | 64.7% | 54.1 | 81.5% | 84.5% | 48.9% | 67.8% |
| CCCC1C(C(=O)OCC)=C(N)Oc2cc(O)ccc21 (stereo not given) | 90.7% | 78.9 | 109 | 76.7% | 93.1% | 74.8% | 77.2% | 101 | 95.1% | 96.3% | 103 | 85.6% | 98.8% | 93.6% | 131% | 104 | 102% | 93.8% | 104% | 90.5% |
| COc1cc2c(cc1[N+](=O)[O-])-c1ccc([N+](=O)[O-])cc1/C2=N/NC(N)=S | 71.5% | 62.6 | 93.9 | 99.9% | 29.6% | 78.3% | 35.5% | 69.2 | 70.6% | 66.7% | 79 | 59.9% | 93.7% | 74.4% | 68.2% | 73.9 | 43.6% | 73% | 75.5% | 82.8% |
